In the supplement of paper PMC10338343:
± gives the standard deviation.

System: MILI (PIWIL2) piRISC loaded with L1MC piRNA (26 nt)
Assay: pre-steady-state target cleavage rate (min^-1); guide: L1MC piRNA 5'p-UAACUAAAUACUAUGCAAGCUGUAGG; MIWI and MILI are mouse PIWI proteins and EfPiwi is from a freshwater sponge; tags in brackets are library labels; higher = faster piRNA-guided slicing of the target
Settings: auxiliary factor: 500 nM mouse GTSF1
Method in brief: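 In HEPES–potassium acetate buffer at 33 °C, […] transcribed, DNA-blocked target RNA library was mixed with 1 nM active affinity-purified piRISC carrying one synthetic guide, with or without 500 nM GTSF1 partner protein, for 0–8 or 0–960 min. Uncleaved targets were sequenced and normalised to depth and to weakly complementary targets; three trials were pooled and k3 was capped at 0.0001 min^-1. The pre-steady-state cleavage rate followed from a burst-and-steady-state fit.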
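Further: 1 nM active piRISC with 0.1 nM target library at 33 °C single turnover.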

Point of comparison: UCCUGCUACAGCUUGCAUGAGUAUUUAGUUA, “pre-steady-state target cleavage rate” value 0.0058 ± 0.0041. Against it:
- UCCUGCUACACGAUGCAUAGUAUUUAGAAA — higher, 0.183 ± 0.042
- UCCUGGAUGUGCUUGCUUAGAAUUUAGUUA — within error, 0.00417 ± 0.0032
- UCCUGGAUCAGCUUGCAUAGUAUUAACAAA — higher, 0.0885 ± 0.022
- UCCUGGAUGUGCUUGCAUUGUAUUUAGUAA — higher, 0.0856 ± 0.015
- UCCUGGAACACCUUGCAUAGUAUUUAGAAA — higher, 0.146 ± 0.031
- UCCUGGAUGUCCAUGCUUAGUAUUUAGUUA — higher, 0.0223 ± 0.0087
- UCCUGGUACAGCUUGCAUUGUAAUUAGUUA — higher, 0.0918 ± 0.016
- UCCUGGAAGAGCUUGCAUAGUAUUUACUUA — higher, 0.0737 ± 0.02
- UCCUGGAUGUGGUUGCAUAGUAUUUACUUA — within error, 0.00985 ± 0.0096
- UCCUGGAACAGCUUGCAUAGAUAUUAGUAA — within error, 0.0101 ± 0.0057
- UCCUGGAUCAGCUUGGUUAGUAUUUAGAAA — higher, 0.0485 ± 0.016
- UCCUGGAUGUCGUUGCAUAGUAUAUAGUAA — higher, 0.0526 ± 0.018
- UCCUGCUACUGCUUGCAUAGUAUUUACUUA — higher, 0.082 ± 0.014
- UCCUGGAUGUCCUUGCAUAGUAUUUUCUAA — within error, 0.0134 ± 0.0068
- UCCUGGAUGUGCUAGCAUAGUAUUUAGAUA — higher, 0.0954 ± 0.023
- UCCUGGUACAGCUUGCAUAGUAUUUAUUA — higher, 0.042 ± 0.016
- UCCUGGAUGUCGAUGCAUAGUAUUUAGAAA — higher, 0.0516 ± 0.015
- UCCUGGAUCAGCUUGCAUUGUAUUUUCAAA — within error, 0.00931 ± 0.0046
- UCCUGGAUGUCCUUGCAUAGUAUUUUGUUA — higher, 0.0499 ± 0.0089
- UCCUGGAACAGCUUGCAUAGUUUUUUCAAA — within error, 0.00594 ± 0.0037
- UCCUGGAUCAGCUUGCUAAGUAUUUAGUAA — higher, 0.0344 ± 0.01
- UCCUGGAUCACCUUGCAUAGUAUUUAGAAA — higher, 0.22 ± 0.051
- UCCUGCUACACCUUCCAUAGUAUUUAGUUA — higher, 0.0271 ± 0.013
- UCCUGGAUCAGCUUGCAUAUGUAUUUAGUUA — within error, 0.00465 ± 0.0046
- UCCUGGAUCUGCUUGCAUAGUAUUUAGAAA — higher, 0.0794 ± 0.019
- UCCUGGAUCAGCUUGCAAUCUAUUUAGUUA — within error, 0.0116 ± 0.0035
- UCCUCCUACACGUUGCAUAGUAUUUACAAA — higher, 0.062 ± 0.019
- UCCUGGAUCAGCUUGCAUAGUAAAAAGUUA — higher, 0.102 ± 0.019
- UCCUGGAUGUGCUUGCUUAGUAUUUUGUUA — higher, 0.0645 ± 0.017
- UCCUGGAACAGCUUGCAUACUAUUUUGUUA — higher, 0.0261 ± 0.0092
- UCCUGGAUGUCCUUGGAAAGUAUUUAGUUA — higher, 0.0226 ± 0.0071
- UCCUGGAUGUGCUUGCAUAGUAUUUCGUUA — higher, 0.0261 ± 0.0098
- UCCUGCUACAGCUUGCAUAGUUAUUUCAAA — within error, 0.0109 ± 0.0051

Same assay, conditions: auxiliary factor: none (no GTSF1)

Point of comparison: UCCUGGUACAGCUUGCAUACAUUUUAGUUA, “pre-steady-state target cleavage rate” value 0.00408 ± 0.0037. Against it:
- UCCUGGAUGUCGAACGUAAGUAUUUAGUUC [g2:g12:cont:t1C] — lower, < 0.0001
- UCCUGGAUGUCGAACGUUAGUUAUUUAGUUA — lower, < 0.0001
- UCCUGGAUGUCGAACGUAUGUUUUAGUUA — lower, < 0.0001
- UCCUGGAUGUCCUUGCAUACAUAAAUCAAA [g12:g19:cont:t1A] — lower, < 0.0001
